In PubChem BioAssay (EPA / NIEHS):
“And” between values parts separate entries of the source, which are not always exact repeats. Equal values may be shown once. Some compounds were tested as several samples or in several runs, with calls that do not always agree. The source made the active and inactive calls. The calls were made as follows: active = hit-call score of the fitted dose curve at least 0.9, where 1 is the maximum; inactive = score below 0.9.

Experiments:
Settings in all cases: primary human HUVEC with PBMC; actives raise or lower the signal
[1] = read-out: Macrophage colony-stimulating factor (MCSF), CSF1 (gene 1435); test: BSK_LPS_MCSF: BioMAP Diversity Plus: LPS Assay for Macrophage colony-stimulating factor (MCSF) Biomarker Activity (AID 2283083)
Procedure, shortened: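 Human umbilical vein endothelial cells co-cultured with peripheral blood mononuclear cells were exposed to compound for 24 h. M-CSF levels were measured by ELISA, and bidirectional curve fitting used DMSO as the negative control and baseline.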

[2] = read-out: Tissue Factor, F3 (gene 2152); test: BSK_LPS_TissueFactor: BioMAP Diversity Plus: LPS Assay for Tissue Factor Biomarker Activity (AID 2283084)
Procedure, shortened: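 Human umbilical vein endothelial cells co-cultured with peripheral blood mononuclear cells were dosed and stimulated with LPS. Cell-surface CD142 was quantified by ELISA at 24 h. Activity was fitted bidirectionally against DMSO baseline.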

[3] = read-out: Tumor necrosis factor (Homo sapiens) (UniProt P01375); test: BSK_LPS_TNFa: BioMAP Diversity Plus: LPS Assay for Tumour Necrosis Factor alpha (TNFa) Biomarker Activity (AID 2283085);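 as to AC50: TNFa protein level quantified by ELISA in the co-culture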
Procedure, shortened: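 HUVEC/PBMC co-culture, LPS-stimulated; 24 h post-dose; TNFa by ELISA; gain or loss of signal fitted bidirectionally vs DMSO baseline.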

[4] = read-out: Vascular cell adhesion molecule 1 (VCAM1), VCAM1 (gene 7412); test: BSK_LPS_VCAM1: BioMAP Diversity Plus: LPS Assay for Vascular cell adhesion molecule 1 (VCAM1) Biomarker Activity (AID 2283086)
Procedure, shortened: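 ELISA read-out of VCAM-1 at 24 h post-dosing in an LPS-driven HUVEC/PBMC primary human co-culture; gain or loss of signal fitted bidirectionally against DMSO baseline. Cytotoxicity tracked in parallel cultures by SRB total-protein staining.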

CD38, CD38 (gene 952) = test: BSK_SAg_CD38: BioMAP Diversity Plus: SAg Assay for CD38 Biomarker Activity (AID 2283087)
Procedure, shortened: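 Measures CD38 on a human endothelial/PBMC co-culture driven by SEB and TSST-1, 24 h after compound exposure, using ELISA with fluorescence detection; DMSO defines baseline for bidirectional curve fitting.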

CD40, CD40 (gene 958) = test: BSK_SAg_CD40: BioMAP Diversity Plus: SAg Assay for CD40 Biomarker Activity (AID 2283088)
Procedure, shortened: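 Human umbilical vein endothelial cells co-cultured with PBMC; CD40 levels measured by ELISA with fluorescence read-out 24 h after chemical dosing. Gain or loss of signal fitted bidirectionally against DMSO baseline.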

CD69, CD69 (gene 969) = test: BSK_SAg_CD69: BioMAP Diversity Plus: SAg Assay for CD69 Biomarker Activity (AID 2283089)
Procedure, shortened: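 ELISA, fluorescence read-out: CD69 on human umbilical vein endothelial cell + PBMC co-culture, 24 h post-dosing. Gain or loss of signal fitted bidirectionally against DMSO baseline.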

[5] = read-out: Monocyte Chemoattractant Protein-1 (MCP1), CCL2 (gene 6347); test: BSK_SAg_MCP1: BioMAP Diversity Plus: SAg Assay for Monocyte Chemoattractant Protein-1 (MCP1) Biomarker Activity (AID 2283090)
Procedure, shortened: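 Values derive from bidirectional fitting of ELISA-measured MCP1 against DMSO controls. Readings were taken 24 h after dosing human vascular endothelial cells co-cultured with peripheral blood mononuclear cells under superantigen stimulation.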

[6] = read-out: E-selectin (Homo sapiens) (UniProt P16581); test: BSK_SAg_Eselectin: BioMAP Diversity Plus: SAg Assay for Eselectin Biomarker Activity (AID 2283091)
Procedure, shortened: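 HUVEC co-cultured with PBMC, compound dosed then read at 24 h; E-selectin measured by ELISA. Activity fitted bidirectionally against DMSO as negative control and baseline.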

[7] = read-out: Monokine induced gamma interferon (MIG), CXCL9 (gene 4283); test: BSK_SAg_MIG: BioMAP Diversity Plus: SAg Assay for Monokine induced gamma interferon (MIG) Biomarker Activity (AID 2283092)
Procedure, shortened: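 ELISA readout of MIG/CXCL9; primary human umbilical vein endothelial cells co-cultured with peripheral blood mononuclear cells; 24 h post-dose; gain/loss fit vs DMSO baseline.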

E-selectin (Homo sapiens), sequence (P16581 whole entry, looked up): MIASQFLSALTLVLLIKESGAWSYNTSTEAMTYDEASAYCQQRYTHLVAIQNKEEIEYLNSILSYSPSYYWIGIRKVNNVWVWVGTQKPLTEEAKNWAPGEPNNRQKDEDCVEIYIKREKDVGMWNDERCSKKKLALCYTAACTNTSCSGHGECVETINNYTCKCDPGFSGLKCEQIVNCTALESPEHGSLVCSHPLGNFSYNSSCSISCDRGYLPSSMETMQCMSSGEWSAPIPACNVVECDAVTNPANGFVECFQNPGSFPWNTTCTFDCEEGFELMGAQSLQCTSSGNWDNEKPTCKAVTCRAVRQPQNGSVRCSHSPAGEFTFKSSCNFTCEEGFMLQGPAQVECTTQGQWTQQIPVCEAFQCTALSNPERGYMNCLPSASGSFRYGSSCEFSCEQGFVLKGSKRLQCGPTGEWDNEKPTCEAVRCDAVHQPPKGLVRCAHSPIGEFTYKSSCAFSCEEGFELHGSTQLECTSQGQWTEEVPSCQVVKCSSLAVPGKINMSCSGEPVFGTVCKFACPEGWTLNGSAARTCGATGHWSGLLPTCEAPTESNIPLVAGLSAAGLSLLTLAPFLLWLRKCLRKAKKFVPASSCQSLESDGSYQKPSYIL
Tumor necrosis factor (Homo sapiens), sequence (P01375 whole entry, looked up): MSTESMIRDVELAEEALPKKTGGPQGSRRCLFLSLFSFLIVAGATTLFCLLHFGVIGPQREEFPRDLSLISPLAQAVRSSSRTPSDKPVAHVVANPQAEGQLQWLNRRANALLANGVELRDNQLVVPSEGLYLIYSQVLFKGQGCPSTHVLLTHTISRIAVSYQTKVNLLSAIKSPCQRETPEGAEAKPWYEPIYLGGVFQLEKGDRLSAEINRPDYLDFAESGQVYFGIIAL

| Structure (SMILES) | outcome [1] | outcome [2] | outcome [3] | outcome [4] | outcome (CD38, CD38 (gene 952)) | outcome (CD40, CD40 (gene 958)) | outcome (CD69, CD69 (gene 969)) | outcome [5] | outcome [6] | outcome [7] | AC50 [6] | AC50 [3] | AC50 (CD40, CD40 (gene 958)) | AC50 [1] | AC50 [4] | AC50 (CD38, CD38 (gene 952)) | AC50 [5] |
| --- | --- | --- | --- | --- | --- | --- | --- | --- | --- | --- | --- | --- | --- | --- | --- | --- | --- |
| Cc1ccc(S(=O)(=O)O)cc1C | inactive | inactive | inactive | inactive | inactive | inactive | inactive | inactive | inactive | inactive |  |  |  |  |  |  |  |
| O=C1CCCCCN1 | inactive | inactive | inactive | inactive | inactive | inactive | inactive | inactive | inactive | inactive |  |  |  |  |  |  |  |
| Nc1nc2ncc(CNc3ccc(C(=O)N[C@@H](CCC(=O)O)C(=O)O)cc3)nc2c(=O)[nH]1 | inactive | inactive | inactive | inactive | inactive | inactive | inactive | inactive | inactive | inactive |  |  |  |  |  |  |  |
| CC(C)CCCCCCCOC(=O)CCCCC(=O)OCCCCCCCC(C)C | inactive | inactive | inactive | inactive | inactive | inactive | inactive | inactive | inactive | inactive |  |  |  |  |  |  |  |
| Cc1ccc(N)cc1O | inactive | inactive | inactive | inactive | inactive | inactive | inactive | inactive |  | inactive | 6.15 µM (active) |  |  |  |  |  |  |
| O=C(O)CC(O)C(=O)O (centres undefined) | inactive | inactive | inactive | inactive | inactive | inactive | inactive | inactive | inactive | inactive |  |  |  |  |  |  |  |
| CC(=O)c1ccc2c(c1)[C@H](NC(=O)c1ccc(F)cc1)[C@@H](O)C(C)(C)O2 | inactive | inactive | inactive | inactive | inactive | inactive | inactive | inactive | inactive | inactive |  |  |  |  |  |  |  |
| O=C(O)c1cccc(Oc2ccccc2)c1 | inactive | inactive | inactive | inactive | inactive | inactive | inactive | inactive | inactive | inactive |  |  |  |  |  |  |  |
| COCCOCCOCCOC | inactive | inactive | inactive | inactive | inactive | inactive | inactive | inactive | inactive | inactive |  |  |  |  |  |  |  |
| CCn1nc(Cc2ccccc2)cc1C1CCN(C[C@H]2C[C@H](N(C)[C@@H](C(=O)O)C(C)C)C[C@@H]2c2cccc(F)c2)CC1 | inactive | inactive | inactive | inactive | inactive | inactive | inactive | inactive | inactive | inactive |  |  |  |  |  |  |  |
| Oc1ccc2c(c1)-c1ccccc1C2 | inactive | inactive |  | inactive | inactive |  | inactive | inactive | inactive | inactive |  | 334 nM (active) | 24.8 µM (active) |  |  |  |  |
| C=CCCCCCCCCC(=O)O | inactive | inactive |  | inactive | inactive | inactive | inactive | inactive | inactive | inactive |  | 740 nM (active) |  |  |  |  |  |
| O=c1[nH]c2ccc(S(=O)CCN3CCC(Cc4ccc(F)cc4)CC3)cc2o1 (centres undefined) | inactive | inactive | inactive | inactive | inactive | inactive | inactive | inactive | inactive | inactive |  |  |  |  |  |  |  |
| COCCOc1cc2cc(C(=O)NC3CCN(C(C)C)CC3)n(CC(=O)Nc3ccc(Cl)cn3)c2cn1 | inactive | inactive | inactive | inactive | inactive | inactive | inactive | inactive | inactive | inactive |  |  |  |  |  |  |  |
| CNCc1ccc(NC(=O)c2c[nH]c3c2C(=O)CCC3)cc1 | inactive | inactive | inactive | inactive | inactive | inactive | inactive | inactive | inactive | inactive |  |  |  |  |  |  |  |
| CCN(C(=O)c1cc(C)cc(OC[C@H](C)Nc2ccncc2)c1)C(C)C | inactive | inactive | inactive | inactive | inactive | inactive | inactive | inactive | inactive | inactive |  |  |  |  |  |  |  |
| CN(C)c1ccc(Cc2ccc(N(C)C)cc2)cc1 | inactive | inactive | inactive | inactive | inactive | inactive | inactive | inactive | inactive | inactive |  |  |  |  |  |  |  |
| C1=CCCC=CCCC=CCC1 | inactive | inactive | inactive | inactive | inactive | inactive | inactive | inactive | inactive | inactive |  |  |  |  |  |  |  |
| Cn1cnc([N+](=O)[O-])c1Sc1ncnc2nc[nH]c12 | inactive | inactive | inactive |  | inactive | inactive | inactive | inactive |  | inactive |  | 19.2 µM (active) and 15.7 µM (active) | 13.3 µM (active) and 8.21 µM (active) | 20.3 µM (active) and 5.64 µM (active) | 25.3 µM (active) and 6.4 µM (active) and 13.7 µM (active) | 12.1 µM (active) | 19.9 µM (active) and 12.6 µM (active) |
